Data as given in PubChem BioAssay AID1159580 (chemical genetic matrix, 2015).
Several values for one entry are separate records, joined by “and”; a condition that tells them apart may be missing. Equal values may be shown once. In all, about 5,500 compounds went through this assay and about 2,000 (36%) were called active. Another 18% or so got no clear call; they are omitted. Cut-off read from the data, not from the text of the source: active = normalized growth mostly below about 0.91 (no sharp cut-off); inconclusive = no clear call, values can overlap the other calls; inactive = mostly above about 0.92. The list shows a part of the results.

Assay: chemical genetic growth profiling, strain panel (AID 1159580);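 note: tested at 20 µM; growth read once vehicle control cultures reached saturation at 30 °C; 1 = growth at the plate median or of vehicle wells; lower values mean less growth of the strain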
Settings: S. cerevisiae deletion strains, growth OD

Measured: normalized growth

CN(C)CCOC(c1ccc(Cl)cc1)c1ccccn1 (centres undefined)
inactive: locus YAL021C, strain ccr4, stronger effect = lower value 1.04 | locus YAL026C, strain drs2, stronger effect = lower value 1.05 | locus YAL030W, strain snc1, stronger effect = lower value 1.03 | locus YBL061C, strain skt5, stronger effect = lower value 1.04 | locus YBR009C, strain hhf1, stronger effect = lower value 1.02 | locus YBR021W, strain FUR4, stronger effect = lower value 0.966 | locus YBR023C, strain chs3, stronger effect = lower value 1.03 | locus YBR171W, strain sec66, stronger effect = lower value 1.02 | locus YBR229C, strain ROT2, stronger effect = lower value 1 | locus YBR231C, strain swc5, stronger effect = lower value 1.01 | locus YBR279W, strain paf1, stronger effect = lower value 1.02 | locus YCL011C, strain gbp2, stronger effect = lower value 1.01 | locus YCL016C, strain dcc1, stronger effect = lower value 1.01 | locus YCL029C, strain bik1, stronger effect = lower value 0.999 | locus YCL069W, strain vba3, stronger effect = lower value 1.02 | locus YCR088W, strain abp1, stronger effect = lower value 1.01 | locus YDL005C, strain med2, stronger effect = lower value 1.03 | locus YDL035C, strain GPR1, stronger effect = lower value 0.978 | locus YDL040C, strain nat1, stronger effect = lower value 1.02 | locus YDL074C, strain BRE1, stronger effect = lower value 1.03 | locus YDL101C, strain DUN1, stronger effect = lower value 1.04 | locus YDL185W, strain tfp1, stronger effect = lower value 1 | locus YDL192W, strain arf1, stronger effect = lower value 1.01 | locus YDR001C, strain nth1, stronger effect = lower value 1.02 | locus YDR069C, strain doa4, stronger effect = lower value 1.03 | locus YDR101C, strain arx1, stronger effect = lower value 1.01 | locus YDR137W, strain rgp1, stronger effect = lower value 1.01 | locus YDR159W, strain sac3, stronger effect = lower value 1.02 | locus YDR162C, strain NBP2, stronger effect = lower value 0.975 | locus YDR195W, strain ref2 1.02 | locus YDR297W, strain sur2, stronger effect = lower value 1.03 | locus YDR318W, strain mcm21, stronger effect = lower value 0.998 | locus YDR334W, strain swr1, stronger effect = lower value 1.01 | locus YDR335W, strain msn5, stronger effect = lower value 1.03 | locus YDR388W, stronger effect = lower value 1.01 | locus YDR392W, strain spt3, stronger effect = lower value 1.01 | locus YDR502C, strain sam2, stronger effect = lower value 1.03 | locus YEL003W, strain gim4, stronger effect = lower value 1.01 | locus YEL037C, strain rad23, stronger effect = lower value 1.02 | locus YEL061C, strain CIN8 (second series), stronger effect = lower value 1.02 | locus YEL061C, strain CIN8, stronger effect = lower value 1.01 | locus YER015W, strain faa2, stronger effect = lower value 1.04 | locus YER016W, strain bim1, stronger effect = lower value 0.997 | locus YER110C, stronger effect = lower value 1.02 | locus YER111C, strain swi4, stronger effect = lower value 1.03 | locus YER155C, strain BEM2 (second series), stronger effect = lower value 1.02 | locus YER155C, strain BEM2, stronger effect = lower value 1.02 | locus YER167W, strain BCK2, stronger effect = lower value 0.99 | locus YFR010W, strain ubp6, stronger effect = lower value 1.03 | locus YGL078C, strain dbp3, stronger effect = lower value 0.998 | locus YGL086W, strain mad1, stronger effect = lower value 1.01 | locus YGL167C, strain pmr1, stronger effect = lower value 1.01 | locus YGL173C, strain kem1, stronger effect = lower value 1.02 | locus YGL227W, strain vid30, stronger effect = lower value 1.03 | locus YGL240W, strain doc1, stronger effect = lower value 1.04 | locus YGL248W, strain PDE1, stronger effect = lower value 1.04 | locus YGL253W, strain hxk2, stronger effect = lower value 1.03 | locus YGR078C, strain PAC10, stronger effect = lower value 1.02 | locus YGR135W, strain pre9, stronger effect = lower value 1 | locus YGR229C, strain SMI1, stronger effect = lower value 0.983 | locus YGR252W, strain gcn5, stronger effect = lower value 0.947 | locus YHR013C, strain ard1, stronger effect = lower value 1.01 | locus YHR027C, strain rpn1, stronger effect = lower value 1.02 | locus YHR030C, strain SLT2, stronger effect = lower value 1 and 1.02 | locus YHR079C, strain IRE1 (second series), stronger effect = lower value 1.01 | locus YHR079C, strain IRE1, stronger effect = lower value 1 | locus YHR094C, strain hxt1, stronger effect = lower value 1.01 | locus YHR129C, strain ARP1, stronger effect = lower value 1.01 | locus YHR142W, strain chs7, stronger effect = lower value 1.02 | locus YHR200W, strain rpn10, stronger effect = lower value 1.01 | locus YIL066C, strain RNR3, stronger effect = lower value 0.957 | locus YIL073C, strain SPO22, stronger effect = lower value 1 | locus YIL125W, strain kgd1, stronger effect = lower value 0.995 | locus YIR030C, strain dcg1, stronger effect = lower value 1.03 | locus YJL092W, strain hpr5, stronger effect = lower value 1.02 | locus YJL095W, strain BCK1 (second series), stronger effect = lower value 1.01 | locus YJL095W, strain BCK1, stronger effect = lower value 1.07 and 1 | locus YJL115W, strain asf1, stronger effect = lower value 1.02 | locus YJL129C, strain trk1, stronger effect = lower value 1.05 | locus YJL134W, strain LCB3, stronger effect = lower value 1.01 | locus YJL154C, strain vps35, stronger effect = lower value 1.02 | locus YJL164C, strain tpk1, stronger effect = lower value 1 | locus YJL166W, strain qcr8, stronger effect = lower value 1.03 | locus YJL168C, strain set2, stronger effect = lower value 1.02 | locus YJL187C, strain SWE1 (second series), stronger effect = lower value 1.04 | locus YJL187C, strain SWE1, stronger effect = lower value 1.01 | locus YJR043C, strain POL32, stronger effect = lower value 0.968 | locus YJR066W, strain TOR1, stronger effect = lower value 0.981 | locus YJR075W, strain HOC1, stronger effect = lower value 1.03 | locus YKL009W, strain mrt4, stronger effect = lower value 1.02 | locus YKL068W, stronger effect = lower value 0.997 | locus YKL085W, strain MDH1 (second series), stronger effect = lower value 0.989 | locus YKL085W, strain MDH1, stronger effect = lower value 0.989 | locus YKL160W, strain elf1, stronger effect = lower value 1.02 | locus YKL190W, strain CNB1, stronger effect = lower value 1 | locus YKR001C, strain vps1, stronger effect = lower value 1 | locus YKR026C, strain gcn3, stronger effect = lower value 1.03 | locus YKR091W, strain srl3, stronger effect = lower value 1.02 | locus YLL001W, strain dnm1, stronger effect = lower value 1.03 | locus YLL026W, stronger effect = lower value 1.03 | locus YLL041C, strain sdh2, stronger effect = lower value 1.02 | locus YLR027C, strain aat2, stronger effect = lower value 1.03 | locus YLR039C, strain RIC1, stronger effect = lower value 1.02 | locus YLR058C, strain SHM2, stronger effect = lower value 1.01 | locus YLR102C, strain apc9, stronger effect = lower value 1.01 | locus YLR113W, strain HOG1, stronger effect = lower value 0.987 | locus YLR221C, strain rsa3, stronger effect = lower value 1.01 | locus YLR258W, strain gsy2, stronger effect = lower value 1.01 | locus YLR262C, strain YPT6 (second series), stronger effect = lower value 1.04 | locus YLR262C, strain YPT6, stronger effect = lower value 1.05 | locus YLR268W, strain sec22, stronger effect = lower value 1 | locus YLR320W, strain mms22, stronger effect = lower value 1 | locus YLR330W, strain CHS5, stronger effect = lower value 1.01 | locus YLR342W, strain FKS1 (second series), stronger effect = lower value 0.95 | locus YLR342W, strain FKS1, stronger effect = lower value 1.04 | locus YLR357W, strain rsc2, stronger effect = lower value 1.06 | locus YLR370C, strain arc18, stronger effect = lower value 1.01 | locus YLR371W, strain rom2, stronger effect = lower value 1 | locus YLR384C, strain iki3, stronger effect = lower value 1.03 | locus YLR418C, strain cdc73, stronger effect = lower value 1.07 | locus YML016C, strain PPZ1, stronger effect = lower value 1.01 | locus YML032C, strain rad52, stronger effect = lower value 0.998 | locus YML120C, strain ndi1, stronger effect = lower value 1.02 | locus YML124C, strain tub3, stronger effect = lower value 1 | locus YMR058W, strain fet3, stronger effect = lower value 1.03 | locus YMR078C, strain ctf18, stronger effect = lower value 1.01 | locus YMR125W, strain sto1, stronger effect = lower value 1.01 | locus YMR129W, stronger effect = lower value 1.03 | locus YMR205C, strain PFK2, stronger effect = lower value 1.03 | locus YMR223W, strain ubp8, stronger effect = lower value 0.998 | locus YMR231W, strain pep5, stronger effect = lower value 1.03 | locus YMR307W, strain GAS1, stronger effect = lower value 0.976 | locus YNL067W, strain RPL9B, stronger effect = lower value 1.06 | locus YNL071W, strain lat1, stronger effect = lower value 1.01 | locus YNL183C, strain NPR1, stronger effect = lower value 0.941 | locus YNL209W, strain ssb2, stronger effect = lower value 1.02 | locus YNL233W, strain BNI4, stronger effect = lower value 1.04 | locus YNL248C, strain rpa49, stronger effect = lower value 1.04 | locus YNL250W, strain rad50, stronger effect = lower value 1.02 | locus YNL271C, strain bni1, stronger effect = lower value 1.03 | locus YNL298W, strain CLA4, stronger effect = lower value 0.994 | locus YNL307C, strain MCK1, stronger effect = lower value 1.01 | locus YNL322C, strain KRE1 (second series), stronger effect = lower value 1.03 | locus YNL322C, strain KRE1, stronger effect = lower value 1.01 | locus YNR049C, strain mso1, stronger effect = lower value 1.02 | locus YNR052C, strain pop2, stronger effect = lower value 1.01 | locus YOL012C, strain htz1 0.873 | locus YOL147C, strain pex11, stronger effect = lower value 1.01 | locus YOR001W, strain rrp6, stronger effect = lower value 1.04 | locus YOR061W, strain CKA2, stronger effect = lower value 1.01 | locus YOR069W, strain VPS5, stronger effect = lower value 1.01 | locus YOR070C, strain gyp1, stronger effect = lower value 1.01 | locus YOR080W, strain dia2, stronger effect = lower value 1.02 | locus YOR083W, strain WHI5, stronger effect = lower value 1.03 | locus YOR106W, strain vam3, stronger effect = lower value 1.03 | locus YOR136W, strain idh2, stronger effect = lower value 1.01 | locus YOR144C, strain elg1, stronger effect = lower value 1 | locus YOR184W, strain ser1, stronger effect = lower value 0.997 | locus YOR231W, strain MKK1, stronger effect = lower value 0.996 | locus YOR265W, strain rbl2, stronger effect = lower value 1.02 | locus YOR270C, strain vph1, stronger effect = lower value 1.05 | locus YOR290C, strain snf2, stronger effect = lower value 1 | locus YOR316C, strain cot1, stronger effect = lower value 1.01 | locus YPL051W, strain arl3, stronger effect = lower value 1.03 | locus YPL055C, strain LGE1, stronger effect = lower value 0.976 | locus YPL078C, strain atp4, stronger effect = lower value 1.02 | locus YPL106C, strain sse1, stronger effect = lower value 0.993 | locus YPL240C, strain hsp82, stronger effect = lower value 1.01 | locus YPL256C, strain CLN2, stronger effect = lower value 1 | locus YPR119W, strain clb2, stronger effect = lower value 1.01 | locus YPR141C, strain kar3, stronger effect = lower value 1.01 | locus YPR163C, strain tif3, stronger effect = lower value 1 | locus YPR167C, strain met16, stronger effect = lower value 1 | strain wtn01, stronger effect = lower value 0.995
